The values that follow come from article PMC7862700, “An all-to-all approach to the identification of sequence-specific readers for epigenetic DNA modifications on cytosine”.

Common to all, as to experiment: DAPPL (digital affinity profiling via proximity ligation, sequencing); 10 mM Tris-HCl pH 7.5, 50 mM NaCl, 1 mM DTT, 4% glycerol, room temperature, 30 min; GST-TFs on glutathione beads, 16-mer random dsDNA library, 0.1% formaldehyde crosslink after washing; high values mean tight binding
In experiment [1] the target is T1, FLI1 (Homo sapiens, UniProt Q01543 1-452).
T1 sequence: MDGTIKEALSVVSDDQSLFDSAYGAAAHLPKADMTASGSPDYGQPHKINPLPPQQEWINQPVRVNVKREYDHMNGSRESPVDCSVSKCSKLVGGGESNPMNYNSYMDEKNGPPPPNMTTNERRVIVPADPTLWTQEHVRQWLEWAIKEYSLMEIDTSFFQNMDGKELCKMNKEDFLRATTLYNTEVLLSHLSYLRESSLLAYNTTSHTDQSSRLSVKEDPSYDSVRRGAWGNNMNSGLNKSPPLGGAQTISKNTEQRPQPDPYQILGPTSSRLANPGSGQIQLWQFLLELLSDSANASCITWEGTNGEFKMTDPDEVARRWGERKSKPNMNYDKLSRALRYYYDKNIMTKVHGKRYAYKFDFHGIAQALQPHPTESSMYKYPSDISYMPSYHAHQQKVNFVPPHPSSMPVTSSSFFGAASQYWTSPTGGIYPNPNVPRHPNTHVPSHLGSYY
Particulars: protein: recombinant; tags: N-terminal GST; dsDNA, one strand shown. In a few lines:
(§1)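 In yeast, human transcription factors were expressed with a GST fusion, then pulled down on glutathione beads and given DNA barcodes. Pooled with a tag-only sample, they were exposed to 200 nmole of a 16-mer random double-stranded DNA library (Tris/NaCl/DTT/glycerol buffer, room temperature, 30 min), washed, crosslinked with 0.1% formaldehyde, proximity-ligated using BsaI/T4 ligase for 1 h at 37 °C, PCR-amplified and read on an Illumina NextSeq500. Each hexamer's frequency of reads for a factor, divided by the matching frequency for the tag-only sample, gives the binding signal.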

Experiment [2] concerns the target T2, ELK1 (Homo sapiens, UniProt P19419 1-428).
T2 sequence: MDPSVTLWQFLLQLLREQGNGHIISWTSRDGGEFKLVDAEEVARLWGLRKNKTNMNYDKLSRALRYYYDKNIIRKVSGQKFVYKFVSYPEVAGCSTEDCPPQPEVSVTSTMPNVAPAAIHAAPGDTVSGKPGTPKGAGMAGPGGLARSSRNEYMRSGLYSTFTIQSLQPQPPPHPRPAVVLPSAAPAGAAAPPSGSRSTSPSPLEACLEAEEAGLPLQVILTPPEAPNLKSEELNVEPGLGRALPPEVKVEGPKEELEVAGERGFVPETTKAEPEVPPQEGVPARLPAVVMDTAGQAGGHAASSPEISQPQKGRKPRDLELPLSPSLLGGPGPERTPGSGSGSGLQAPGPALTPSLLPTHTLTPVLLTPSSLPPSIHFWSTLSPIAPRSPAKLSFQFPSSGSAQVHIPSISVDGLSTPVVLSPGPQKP
Particulars: protein: recombinant; tags: N-terminal GST; dsDNA, one strand shown. In a few lines:
as §1

Experiment [3] deals with T3, GABPA (Homo sapiens, UniProt Q06546 1-454).
T3 sequence: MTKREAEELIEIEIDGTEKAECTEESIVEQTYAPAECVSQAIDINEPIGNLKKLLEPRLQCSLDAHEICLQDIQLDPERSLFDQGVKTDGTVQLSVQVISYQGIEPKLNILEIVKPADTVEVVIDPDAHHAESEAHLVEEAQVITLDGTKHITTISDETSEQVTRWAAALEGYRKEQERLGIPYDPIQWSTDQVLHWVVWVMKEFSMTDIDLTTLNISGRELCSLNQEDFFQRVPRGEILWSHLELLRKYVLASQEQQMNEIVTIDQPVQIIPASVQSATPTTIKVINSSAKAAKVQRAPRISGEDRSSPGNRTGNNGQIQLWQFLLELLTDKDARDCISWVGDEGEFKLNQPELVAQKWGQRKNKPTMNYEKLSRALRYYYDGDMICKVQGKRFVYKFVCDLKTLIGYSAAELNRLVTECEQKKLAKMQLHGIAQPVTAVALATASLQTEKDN
Particulars: protein: recombinant; tags: N-terminal GST; dsDNA, one strand shown. In a few lines: as §1

Experiment [4] concerns the target T4, ERG (Homo sapiens, UniProt P11308 1-479).
T4 sequence: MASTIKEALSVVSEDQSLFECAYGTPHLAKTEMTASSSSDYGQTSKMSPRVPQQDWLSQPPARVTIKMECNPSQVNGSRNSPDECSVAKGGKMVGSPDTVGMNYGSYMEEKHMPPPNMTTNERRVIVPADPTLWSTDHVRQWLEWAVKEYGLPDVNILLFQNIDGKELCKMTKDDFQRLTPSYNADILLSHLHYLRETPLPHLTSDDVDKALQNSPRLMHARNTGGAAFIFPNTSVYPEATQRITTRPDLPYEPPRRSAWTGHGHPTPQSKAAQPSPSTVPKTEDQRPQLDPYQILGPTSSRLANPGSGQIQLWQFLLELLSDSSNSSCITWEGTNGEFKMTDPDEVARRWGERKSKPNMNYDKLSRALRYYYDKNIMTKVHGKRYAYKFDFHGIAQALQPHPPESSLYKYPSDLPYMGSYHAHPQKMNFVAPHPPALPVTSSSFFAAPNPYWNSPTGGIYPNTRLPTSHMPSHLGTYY
Conditions: protein: recombinant; tags: N-terminal GST; dsDNA, one strand shown. Put shortly: as §1

For experiment [5], the target named is ELF1 (Homo sapiens, UniProt P32519 1-619). Particulars: protein: recombinant; tags: N-terminal GST; dsDNA, one strand shown. Put shortly:
as §1

For experiment [6], the target named is T5, EHF (Homo sapiens, UniProt Q9NZC4 1-300).
T5 sequence: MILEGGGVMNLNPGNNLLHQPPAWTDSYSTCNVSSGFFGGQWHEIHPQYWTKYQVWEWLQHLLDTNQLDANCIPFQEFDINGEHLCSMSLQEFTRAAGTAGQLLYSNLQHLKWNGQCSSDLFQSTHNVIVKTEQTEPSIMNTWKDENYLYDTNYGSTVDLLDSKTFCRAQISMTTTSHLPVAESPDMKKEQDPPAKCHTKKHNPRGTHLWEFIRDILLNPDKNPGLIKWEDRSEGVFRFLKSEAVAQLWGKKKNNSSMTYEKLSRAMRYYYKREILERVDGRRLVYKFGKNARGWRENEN
Conditions: protein: recombinant; tags: N-terminal GST; dsDNA, one strand shown. In a few lines: as §1

Experiment [7] concerns the target SPI1 (Homo sapiens, UniProt P17947 1-270). Particulars: protein: recombinant; tags: N-terminal GST; dsDNA, one strand shown. Put shortly: as §1
Experiment [8] has as its target SPIB (Homo sapiens, UniProt Q01892 1-262). Particulars: protein: recombinant; tags: N-terminal GST; dsDNA, one strand shown. Put shortly:
as §1

Experiment [9] addresses T6, ELK3 (Homo sapiens, UniProt P41970 1-407).
T6 sequence: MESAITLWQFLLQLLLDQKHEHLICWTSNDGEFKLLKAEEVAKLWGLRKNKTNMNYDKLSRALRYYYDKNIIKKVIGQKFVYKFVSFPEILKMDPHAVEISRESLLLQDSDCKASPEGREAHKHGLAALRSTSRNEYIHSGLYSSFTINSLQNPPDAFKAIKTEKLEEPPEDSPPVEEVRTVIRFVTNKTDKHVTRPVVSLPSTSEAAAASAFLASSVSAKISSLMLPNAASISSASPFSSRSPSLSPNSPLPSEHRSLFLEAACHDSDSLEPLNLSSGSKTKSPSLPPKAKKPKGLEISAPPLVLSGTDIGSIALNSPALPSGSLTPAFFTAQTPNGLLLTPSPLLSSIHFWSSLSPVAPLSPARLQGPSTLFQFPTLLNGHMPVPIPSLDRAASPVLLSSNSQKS
Conditions: protein: recombinant; tags: N-terminal GST; dsDNA, one strand shown. Put shortly: as §1

Experiment [10] addresses T7, FEV (Homo sapiens, UniProt Q99581 1-238).
T7 sequence: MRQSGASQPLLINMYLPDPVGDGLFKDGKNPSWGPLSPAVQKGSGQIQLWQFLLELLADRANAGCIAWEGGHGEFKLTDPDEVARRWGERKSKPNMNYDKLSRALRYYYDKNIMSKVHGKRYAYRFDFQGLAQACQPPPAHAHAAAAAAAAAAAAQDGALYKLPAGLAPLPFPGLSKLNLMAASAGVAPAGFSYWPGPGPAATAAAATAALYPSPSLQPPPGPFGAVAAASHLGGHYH
Conditions: protein: recombinant; tags: N-terminal GST; dsDNA, one strand shown. In a few lines: as §1

Experiment [11] addresses ETV5 (Homo sapiens, UniProt P41161 1-510). Particulars: protein: recombinant; tags: N-terminal GST; dsDNA, one strand shown. Put shortly:
as §1

For experiment [12], the target named is HSF1 (Homo sapiens, UniProt Q00613 1-529). Particulars: protein: recombinant; tags: N-terminal GST; chain copies: 3; dsDNA, one strand shown. In a few lines: as §1
Experiment [13] concerns the target T8, SPIC (Homo sapiens, UniProt Q8N5J4 1-248).
T8 sequence: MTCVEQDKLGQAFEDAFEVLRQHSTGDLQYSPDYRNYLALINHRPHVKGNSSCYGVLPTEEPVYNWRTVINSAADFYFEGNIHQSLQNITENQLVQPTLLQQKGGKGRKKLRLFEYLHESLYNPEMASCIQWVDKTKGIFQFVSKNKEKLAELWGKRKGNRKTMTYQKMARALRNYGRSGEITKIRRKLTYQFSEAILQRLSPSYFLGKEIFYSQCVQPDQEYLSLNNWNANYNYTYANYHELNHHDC
Particulars: protein: recombinant; tags: N-terminal GST; dsDNA, one strand shown. Put shortly: as §1

Experiment [14] concerns the target ELF4 (Homo sapiens, UniProt Q99607 1-663). Particulars: protein: recombinant; tags: N-terminal GST; dsDNA, one strand shown. In a few lines:
as §1

Experiment [15] addresses T9, ELK4 (Homo sapiens, UniProt P28324-2 1-405).
T9 sequence: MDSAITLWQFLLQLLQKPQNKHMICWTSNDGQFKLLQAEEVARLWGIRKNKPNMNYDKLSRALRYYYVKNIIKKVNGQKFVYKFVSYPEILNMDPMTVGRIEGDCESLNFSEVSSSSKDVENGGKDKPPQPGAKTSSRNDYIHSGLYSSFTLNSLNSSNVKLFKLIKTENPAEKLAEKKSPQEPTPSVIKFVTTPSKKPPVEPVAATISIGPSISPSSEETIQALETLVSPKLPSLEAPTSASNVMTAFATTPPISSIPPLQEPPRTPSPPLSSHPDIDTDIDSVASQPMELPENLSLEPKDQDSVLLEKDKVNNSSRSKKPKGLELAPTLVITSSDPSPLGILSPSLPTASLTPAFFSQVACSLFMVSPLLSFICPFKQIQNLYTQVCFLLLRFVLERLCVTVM
Particulars: protein: recombinant; tags: N-terminal GST; dsDNA, one strand shown. In a few lines:
as §1

The target of experiment [16] is T10, ETV2 (Homo sapiens, UniProt O00321 1-342).
T10 sequence: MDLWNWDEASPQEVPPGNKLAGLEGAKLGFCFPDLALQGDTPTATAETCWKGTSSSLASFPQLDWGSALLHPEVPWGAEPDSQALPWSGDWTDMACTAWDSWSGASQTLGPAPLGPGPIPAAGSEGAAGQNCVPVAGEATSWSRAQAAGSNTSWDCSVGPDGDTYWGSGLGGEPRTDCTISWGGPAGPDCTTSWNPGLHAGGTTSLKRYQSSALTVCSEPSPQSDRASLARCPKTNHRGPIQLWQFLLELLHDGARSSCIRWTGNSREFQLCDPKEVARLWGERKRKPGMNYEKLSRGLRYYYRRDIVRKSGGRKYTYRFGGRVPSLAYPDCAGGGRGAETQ
Conditions: protein: recombinant; tags: N-terminal GST; dsDNA, one strand shown. In a few lines:
as §1

Experiment [17] addresses T11, ELF3 (Homo sapiens, UniProt P78545 1-371).
T11 sequence: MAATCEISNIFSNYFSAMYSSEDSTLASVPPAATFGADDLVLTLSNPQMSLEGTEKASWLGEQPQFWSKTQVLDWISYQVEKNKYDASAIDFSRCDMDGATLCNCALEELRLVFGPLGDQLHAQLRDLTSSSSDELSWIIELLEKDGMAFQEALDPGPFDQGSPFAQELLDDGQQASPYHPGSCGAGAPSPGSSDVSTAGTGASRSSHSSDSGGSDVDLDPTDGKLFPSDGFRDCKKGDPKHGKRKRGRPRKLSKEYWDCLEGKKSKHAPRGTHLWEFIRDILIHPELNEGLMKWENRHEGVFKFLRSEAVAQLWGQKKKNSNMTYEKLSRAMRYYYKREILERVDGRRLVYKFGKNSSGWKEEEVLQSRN
Particulars: protein: recombinant; tags: N-terminal GST; dsDNA, one strand shown. In a few lines:
as §1

The target in experiment [18] is CRX (Homo sapiens, UniProt O43186 1-299). Particulars: protein: recombinant; tags: N-terminal GST; dsDNA, one strand shown. In a few lines: as §1
Experiment [19] deals with ETV1 (Homo sapiens, UniProt P50549 1-477). Particulars: protein: recombinant; tags: N-terminal GST; dsDNA, one strand shown. In a few lines: as §1
Sequence of ETV1 (P50549 whole entry): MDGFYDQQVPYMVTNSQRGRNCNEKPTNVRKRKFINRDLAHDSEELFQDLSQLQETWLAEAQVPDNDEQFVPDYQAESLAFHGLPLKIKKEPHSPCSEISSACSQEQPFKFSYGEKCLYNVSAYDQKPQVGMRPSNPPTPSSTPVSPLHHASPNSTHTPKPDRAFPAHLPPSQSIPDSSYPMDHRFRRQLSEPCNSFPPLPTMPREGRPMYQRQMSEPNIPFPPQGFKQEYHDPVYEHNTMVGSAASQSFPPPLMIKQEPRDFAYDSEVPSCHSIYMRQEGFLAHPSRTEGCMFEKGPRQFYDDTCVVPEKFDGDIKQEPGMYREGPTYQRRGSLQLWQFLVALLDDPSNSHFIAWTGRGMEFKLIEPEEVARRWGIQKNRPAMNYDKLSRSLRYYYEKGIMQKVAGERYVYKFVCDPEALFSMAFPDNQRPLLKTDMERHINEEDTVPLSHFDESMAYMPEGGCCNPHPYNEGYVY

Sequence of CRX (O43186 whole entry): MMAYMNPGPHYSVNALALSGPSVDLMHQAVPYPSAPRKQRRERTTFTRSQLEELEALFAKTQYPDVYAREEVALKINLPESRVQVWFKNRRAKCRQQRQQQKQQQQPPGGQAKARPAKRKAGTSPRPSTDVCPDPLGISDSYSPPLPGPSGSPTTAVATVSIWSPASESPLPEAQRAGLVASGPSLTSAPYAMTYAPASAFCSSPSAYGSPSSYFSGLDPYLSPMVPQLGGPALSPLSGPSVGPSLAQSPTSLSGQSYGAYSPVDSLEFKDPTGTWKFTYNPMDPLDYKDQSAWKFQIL
Sequence of ELF4 (Q99607 whole entry): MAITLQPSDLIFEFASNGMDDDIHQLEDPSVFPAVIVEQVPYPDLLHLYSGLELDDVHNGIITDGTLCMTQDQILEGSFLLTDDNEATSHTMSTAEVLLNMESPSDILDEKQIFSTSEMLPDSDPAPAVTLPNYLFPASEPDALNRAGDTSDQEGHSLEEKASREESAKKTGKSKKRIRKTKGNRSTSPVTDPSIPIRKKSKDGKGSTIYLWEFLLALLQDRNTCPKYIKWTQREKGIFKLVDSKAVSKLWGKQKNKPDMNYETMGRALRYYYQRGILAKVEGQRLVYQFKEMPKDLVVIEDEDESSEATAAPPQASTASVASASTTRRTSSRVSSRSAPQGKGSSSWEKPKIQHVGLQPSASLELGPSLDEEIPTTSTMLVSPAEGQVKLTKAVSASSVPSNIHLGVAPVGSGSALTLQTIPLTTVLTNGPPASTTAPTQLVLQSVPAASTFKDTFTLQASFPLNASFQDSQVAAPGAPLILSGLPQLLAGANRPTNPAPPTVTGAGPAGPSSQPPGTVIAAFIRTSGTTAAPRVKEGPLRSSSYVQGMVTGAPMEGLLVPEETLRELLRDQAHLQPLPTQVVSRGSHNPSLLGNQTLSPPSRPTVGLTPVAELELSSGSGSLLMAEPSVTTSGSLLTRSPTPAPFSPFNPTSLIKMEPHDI
Sequence of ELF1 (P32519 whole entry): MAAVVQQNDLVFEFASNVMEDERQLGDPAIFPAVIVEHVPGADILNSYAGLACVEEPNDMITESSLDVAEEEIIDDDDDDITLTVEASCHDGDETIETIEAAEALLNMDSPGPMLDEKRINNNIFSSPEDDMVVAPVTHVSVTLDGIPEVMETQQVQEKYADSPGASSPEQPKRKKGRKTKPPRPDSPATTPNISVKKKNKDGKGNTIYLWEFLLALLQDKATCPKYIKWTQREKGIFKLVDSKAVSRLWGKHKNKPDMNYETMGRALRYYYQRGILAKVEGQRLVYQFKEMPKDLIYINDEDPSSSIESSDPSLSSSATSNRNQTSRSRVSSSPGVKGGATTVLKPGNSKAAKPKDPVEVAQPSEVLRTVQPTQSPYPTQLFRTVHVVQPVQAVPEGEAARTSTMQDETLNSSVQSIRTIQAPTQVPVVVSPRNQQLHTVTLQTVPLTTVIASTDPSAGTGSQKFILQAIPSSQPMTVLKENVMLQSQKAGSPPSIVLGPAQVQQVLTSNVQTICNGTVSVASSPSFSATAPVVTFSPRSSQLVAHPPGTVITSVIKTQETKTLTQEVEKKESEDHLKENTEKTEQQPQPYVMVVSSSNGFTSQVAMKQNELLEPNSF
Sequence of HSF1 (Q00613 whole entry): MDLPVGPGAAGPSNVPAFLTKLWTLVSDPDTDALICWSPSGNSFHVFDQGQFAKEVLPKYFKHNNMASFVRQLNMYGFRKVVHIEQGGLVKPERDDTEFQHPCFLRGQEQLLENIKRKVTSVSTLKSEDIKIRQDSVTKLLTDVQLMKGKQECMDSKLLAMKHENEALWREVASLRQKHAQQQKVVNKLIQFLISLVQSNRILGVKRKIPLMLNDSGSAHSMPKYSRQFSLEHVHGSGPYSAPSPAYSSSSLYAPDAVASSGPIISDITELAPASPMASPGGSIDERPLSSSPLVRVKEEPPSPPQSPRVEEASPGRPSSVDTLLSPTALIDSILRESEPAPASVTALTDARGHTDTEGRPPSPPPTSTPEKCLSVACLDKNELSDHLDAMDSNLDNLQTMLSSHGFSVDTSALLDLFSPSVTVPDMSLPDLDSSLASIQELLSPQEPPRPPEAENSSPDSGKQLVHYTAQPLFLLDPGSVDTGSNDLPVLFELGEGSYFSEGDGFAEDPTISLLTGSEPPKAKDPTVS
Sequence of ETV5 (P41161 whole entry): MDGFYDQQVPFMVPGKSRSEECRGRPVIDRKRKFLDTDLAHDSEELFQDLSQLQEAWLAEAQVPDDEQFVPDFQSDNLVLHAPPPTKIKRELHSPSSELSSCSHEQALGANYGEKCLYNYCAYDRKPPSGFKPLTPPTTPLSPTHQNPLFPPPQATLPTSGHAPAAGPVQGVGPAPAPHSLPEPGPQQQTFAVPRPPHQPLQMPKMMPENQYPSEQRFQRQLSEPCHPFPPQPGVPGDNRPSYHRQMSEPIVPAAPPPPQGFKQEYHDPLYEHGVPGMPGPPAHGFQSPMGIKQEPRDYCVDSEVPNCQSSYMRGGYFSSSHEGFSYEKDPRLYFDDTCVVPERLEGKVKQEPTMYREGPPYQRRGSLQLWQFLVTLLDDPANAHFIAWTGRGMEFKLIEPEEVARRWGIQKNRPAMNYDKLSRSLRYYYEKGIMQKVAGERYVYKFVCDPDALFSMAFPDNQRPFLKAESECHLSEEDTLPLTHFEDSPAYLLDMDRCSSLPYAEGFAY
Sequence of SPIB (Q01892 whole entry): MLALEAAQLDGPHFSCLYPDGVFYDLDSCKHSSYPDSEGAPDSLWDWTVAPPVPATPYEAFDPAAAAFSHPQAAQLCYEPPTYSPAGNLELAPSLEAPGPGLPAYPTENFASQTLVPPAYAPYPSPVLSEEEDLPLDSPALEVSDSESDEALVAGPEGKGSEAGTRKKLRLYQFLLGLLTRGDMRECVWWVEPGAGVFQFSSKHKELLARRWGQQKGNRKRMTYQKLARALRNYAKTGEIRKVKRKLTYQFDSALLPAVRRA

Take AAGCTG: the binding signal in experiment [1] is 1.21 fold enrichment (6-mer frequency, TF over GST control); in [2], 1.24 fold enrichment (6-mer frequency, TF over GST control); in [3] it was 1.16 fold enrichment (6-mer frequency, TF over GST control); in [4], 1.13 fold enrichment (6-mer frequency, TF over GST control); in experiment [5], 1.16 fold enrichment (6-mer frequency, TF over GST control); in experiment [6] it was 1.08 fold enrichment (6-mer frequency, TF over GST control). Further, the binding signal in [7] was 1.03 fold enrichment (6-mer frequency, TF over GST control); in experiment [8], 1.14 fold enrichment (6-mer frequency, TF over GST control); in experiment [9], 1.08 fold enrichment (6-mer frequency, TF over GST control); in [10], 1.14 fold enrichment (6-mer frequency, TF over GST control); in experiment [11], 1.08 fold enrichment (6-mer frequency, TF over GST control); in experiment [12] it was 1.25 fold enrichment (6-mer frequency, TF over GST control). Besides, the binding signal in experiment [13] was 1.08 fold enrichment (6-mer frequency, TF over GST control); in [14] it was 1.08 fold enrichment (6-mer frequency, TF over GST control); in experiment [15], 1.19 fold enrichment (6-mer frequency, TF over GST control); in [16] it was 1.17 fold enrichment (6-mer frequency, TF over GST control); in [17], 1.28 fold enrichment (6-mer frequency, TF over GST control); in experiment [18] it was 1.59 fold enrichment (6-mer frequency, TF over GST control). The binding signal in experiment [19] is 1.12 fold enrichment (6-mer frequency, TF over GST control).
